# Sampled rows, rich in hits. Any-hit rate of the full collection: about 3.2%.
# USP1-UAF1 inh – inhibitors of human USP1/UAF1 deubiquitinase; hit rate 0.23% among 390,000; Potency, µM (top dose mostly 57.1 µM), inactives show top-dose activity change, negative = inhibition, actives largely listed as inhibitors; recombinant USP1/UAF1, Ub-Rhodamine cleavage fluorescence; O94782; also: potency is read from the fitted curve at half-maximal effect; nearly all actives have a fitted effect of over 60% in size
#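 1 nM enzyme complex + cpd, 15 min RT; start with Ub-Rho 150nM final; kinetic fluorescence ex 480/em 540, 6 reads q60 s. Buffer 50mM HEPES pH 7.8, 0.5mM EDTA, 0.1 mg/ml BSA, 1mM TCEP, 0.01% Tween-20.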
# GALK inhibitor – blocks human galactokinase activity. P51570. Purified GALK, Kinase-Glo residual ATP luminescence. Potency, µM (titrated, usually from 57.5 µM), inactives show at the highest dose activity change, negative = inhibition, most hits filed as inhibitors. hit rate 0.007% among 270,000. AID 1868; also: potency is read from the fitted curve at half-maximal effect
# Target sequence (P51570 whole entry, looked up): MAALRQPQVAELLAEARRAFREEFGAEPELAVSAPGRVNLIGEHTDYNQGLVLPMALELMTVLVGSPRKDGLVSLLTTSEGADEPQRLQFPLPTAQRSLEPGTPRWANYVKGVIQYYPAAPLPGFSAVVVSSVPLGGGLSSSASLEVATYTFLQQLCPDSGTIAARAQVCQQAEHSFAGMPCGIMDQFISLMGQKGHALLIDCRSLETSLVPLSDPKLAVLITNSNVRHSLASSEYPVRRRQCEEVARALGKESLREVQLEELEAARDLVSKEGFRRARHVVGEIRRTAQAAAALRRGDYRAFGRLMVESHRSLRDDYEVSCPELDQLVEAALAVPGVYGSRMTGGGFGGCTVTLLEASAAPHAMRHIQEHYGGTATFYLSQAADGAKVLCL
#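 GALK at 5 nM final was combined with compound, 35 uM ATP and 100 uM galactose in HEPES pH8.0 with MgCl2 and DTT. The reaction ran one hour at room temperature before luminescent ATP detection.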
# USP2a block – USP2a (human) protease inhibition. USP2 core, Ub-CHOP2 coupled fluorogenic reporter, 485/531. Potency, µM (doses to about 38.3 µM), for inactives: at the top dose activity change, negative = inhibition, usual class: inhibitors. hit rate 0.01% among 330,000. AID 463254;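 also: potency is read from the fitted curve at half-maximal effect; plate controls were DMSO wells for no effect and full inhibition by NEM control for full effect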
#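 USP2 core (10nM final) preincubated 30min RT with compound in 20mM Tris-HCl pH 8.0, 2mM CaCl2, 2mM beta-mercaptoethanol, 0.05% CHAPS; 25nM Ub-CHOP2 plus 25nM reporter substrate added, fluorescence (Ex485/Em531) read after 60min.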
# FBPA coupling cs – coupling enzyme interference in Giardia aldolase counter-screen. coupling enzyme system counterscreen, AmpLite Red fluorescence. activity change, negative = inhibition, % at 58.2 µM, hits read low. hit rate 0.67% among 290,000; in the data active = activity change below about -30%
#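 Final compound at 57.5 uM, incubated 10 min at RT with coupling enzyme reagent (glyceraldehyde-3-phosphate), then 20 min with substrate and AmpLite Red detection. Fluorescence read at 525/598 nm; tests interference with the coupling assay, not aldolase inhibition.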
# VDR inh – vitamin D3 receptor (human) inhibition. P11473. VDR-SRC2-3 peptide fluorescence polarization, 2 h. Potency, µM, without a hit: max response, negative = inhibition, usual class: inhibitors. hit rate 0.93% among 400,000. AID 504847; also: potency is read from the fitted curve at half-maximal effect
#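 Measured by FP: displacement of SRC2-3 coactivator peptide from VDR by library compounds, following a two-hour ambient incubation.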
# PLK1 PBD block – inhibitors of human PLK1 polo-box domain binding | hit rate 2.8% among 360,000 | Potency, µM, for the others: max response, negative = inhibition, actives largely listed as inhibitors | P53350 | Plk1 PBD binding of FITC phosphopeptide, fluorescence polarization; also: potency is read from the fitted curve at half-maximal effect; series mostly up to about 57 µM; nearly all actives have a fitted effect of over 65% in size
# * hit, by the source's call; ? = inconclusive; / = no result given. Unless noted, calls follow the shape of the dose curve; as a rule, active = well fitted curve in the direction sought with a large enough effect; inconclusive = small, poorly fitted or top-dose-only effect, or another doubt; inactive = no such curve, though single readings can be large; an effect the other way counts as inactive or inconclusive. Unless noted, % is scaled to controls: 0 for no effect and ±100 for the full control effect.
SMILES,USP1-UAF1 inh,GALK inhibitor,USP2a block,FBPA coupling cs,VDR inh,PLK1 PBD block
CCCCc1nc2cc(C(=O)N3CCCCC3COC)ccc2o1 (centres undefined),0%,-4%,2%,1,-9%,3%
O=C(Cc1ccc(F)cc1)Nc1ccc2[nH]ncc2c1,-15%,1%,1%,1,0%,-5%
CC(O)c1cccc(-c2ccc(CN3C[C@]4(CO)O[C@@H](CO)C[C@@H]4S3(=O)=O)cc2)c1 (some centres undefined),-23%,/,0%,/,?,27µM*
CCOC(=O)/C(C#N)=C1/C=CN(Cc2ccccc2)C=N1,-5%,3%,2%,2,-13%,-4%
Cc1ccc2nc(/C(C#N)=C/c3ccc(-c4ccccc4C(=O)O)o3)[nH]c2c1,32µM*,-16%,9%,26,14%,38%
COc1ccc(N2CCN(C(=O)c3ccccc3F)CC2)c([N+](=O)[O-])c1,-18%,0%,0%,1,?,8.4µM*
CC(=O)n1c(=O)c2ccccc2c(=O)n1-c1ccccc1,-19%,-2%,5%,0,?,13µM*
CCC(CC)C(=O)N(C)c1c(C)nc2c(OCC=C(C)C)cccn12,/,/,/,/,/,-6%
CN1C=C/C(=C\c2cc[n+](C)c3ccccc23)c2ccccc21,-22%,0%,-1%,-62*,1%,-11%
COc1ccc([N+](=O)[O-])cc1NC(=O)CCN1CCN(C)CC1,?,-1%,4%,-3,14%,-2%
CCN(CC)C(=O)Oc1nnc(SC(C)C)n1-c1ccc(Cl)c(Cl)c1,-10%,/,0%,2,9%,0%
O=C1CNC(=O)/C1=C\c1ccc(O)cc1,-5%,1%,5%,-1,-14%,-19%
CN1CCN(C(CNC(=O)C(=O)Nc2ccc(F)cc2)c2cccnc2)CC1 (centres undefined),3%,/,/,/,15%,/
Cn1c(NNC(=O)/C=C/c2ccc3c(c2)OCO3)cc(=O)n(C)c1=O,-6%,-2%,0%,-37*,-9%,?
N#Cc1c(C(F)(F)F)cc(-c2ccccc2)[nH]c1=O,-20%,-3%,1%,20,2%,-9%
Cc1cc(O)c2c(c1)C(=O)[C@@]13Oc4c5c(c(O)c6c(O)cc(C)cc46)C(=O)C[C@H](O)[C@H]5[C@@H]1[C@@H](O)CC(=O)C3=C2O,-24%,/,/,/,-5%,3.4µM*
CCOc1ccc(-c2csc(Cn3c(CN4CCN(C)CC4)nc4ccccc4c3=O)n2)cc1,-10%,1%,-1%,-5,?,24µM*
Cc1ccc(C(=O)Nc2nc3ccccc3n3nnnc23)cc1,-12%,0%,-2%,/,-16%,-1%
CSC1=NCCN1C(=O)C(C)Oc1ccccc1 (centres undefined),?,2%,1%,1,-20%,30µM*
CN(C)S(=O)(=O)c1cccc(NC(=S)N/N=C/c2ccc(O)c(O)c2O)c1,-25%,-7%,4%,-56*,89µM*,6µM*
CCOc1ccc(OCC)c(NC(=O)CN2CCN(C(=O)c3ccco3)CC2)c1,5%,0%,0%,0,-17%,21µM*
CN1CC(=O)N(CC(=O)Nc2ccc(SC(F)F)cc2)C1=O,-12%,11%,0%,12,-3%,?
COc1cc(N(C)C)ccc1C=c1c2ccccc2n2c1cc(-c1ccccc1)[n+]2C,?,/,/,/,79µM*,?
CCc1ccc(NC(=S)N(Cc2ccc(Cl)cc2)Cc2ccc(C(=O)O)cc2)cc1,-7%,1%,-18%,14,-24%,24µM*
COc1ccc(CNC(=O)CCNC(=O)N2CC(=O)Nc3ccccc32)cc1,-21%,/,/,/,/,-4%
SMILES,USP1-UAF1 inh,GALK inhibitor,USP2a block,FBPA coupling cs,VDR inh,PLK1 PBD block
CC(=O)Nc1ccc(OCC(O)CNC2CCCC2)cc1 (centres undefined),-15%,-1%,0%,-38*,?,1%
Cc1cc(C)cc(NC(=S)N(Cc2ccc(Cl)cc2)Cc2ccc(C(=O)O)cc2)c1,-27%,1%,-2%,1,-20%,-8%
C=CCOc1ccc(C(c2c(C(=O)O)[nH]c3ccccc23)c2c(C(=O)O)[nH]c3ccccc23)cc1,?,-9%,-29%,15,-15%,8.4µM*
c1ccc2c(c1)OCC(c1nn3c(Cn4nnc5ccccc54)nnc3s1)O2 (centres undefined),3%,0%,0%,3,?,24µM*
CNC(=O)Nc1cc(C)nn1C,-16%,1%,2%,0,?,19µM*
COc1cc(/C=C/c2[nH]c(=O)[nH]c(=O)c2[N+](=O)[O-])cc(OC)c1O,-24%,3%,2%,7,?,-2%
O=C1C(Cl)=C(N2CCC(C(=O)O)CC2)C(=O)c2ccccc21,25µM*,?,2%,-29,?,?
CC1(C)OCC(CSC2=C(SCC3COC(C)(C)O3)C(=O)c3ncccc3C2=O)O1 (centres undefined),/,/,/,-87*,/,/
CCCCn1c(N)c(N(CCOC)C(=O)c2ccc(NC3CC3)c([N+](=O)[O-])c2)c(=O)[nH]c1=O,-3%,/,-1%,/,-1%,-4%
COC(=O)COc1ccc(NS(=O)(=O)c2cccc([N+](=O)[O-])c2)cc1,-13%,-2%,1%,1,-4%,24µM*
Cc1ccccc1N=C1SCCN1C(=O)CN1C(=O)NC2(CCCC2)C1=O,-20%,/,-1%,/,-8%,-4%
CC(C)(C)c1ccc(C(=O)Nc2ccc(Cl)cc2)cc1,-1%,/,4%,-1,-12%,-12%
O=C(Nc1ccc2nc(-c3ccco3)c(-c3ccco3)nc2c1)N1CCCCCC1,32µM*,-2%,-6%,-37*,?,24µM*
CCC(=O)NC(c1ccccc1OC)c1ccc2cccnc2c1O (centres undefined),-5%,0%,-1%,0,3%,-8%
O=C(Nc1ccccc1OC(F)F)c1cccc(S(=O)(=O)N2CCCC2)c1,-20%,2%,-4%,-2,?,17µM*
CNCc1ccccc1Sc1cc(O)ccc1O,-22%,/,1%,-30,35µM*,5.3µM*
O=C(Nc1ccc(C(=O)O)cc1)/C(=C\c1ccco1)NC(=O)c1ccc(Br)cc1,-11%,/,/,/,/,-3%
COc1ccc(C(=O)C(CCCCC(CN(C)C)C(=O)c2ccc(OC)cc2)CN(C)C)cc1 (centres undefined),-10%,/,0%,-1,15%,0%
COc1cccc(/C=N/n2c(COc3ccccc3)n[nH]c2=S)c1,0%,/,-2%,3,-15%,24µM*
O=C(CSC1=NCCS1)c1ccc(Cl)cc1,-8%,-1%,0%,2,79µM*,?
CCOc1ncccc1C(=O)N1CCN(c2cc(Cl)ccc2C)CC1,?,1%,-1%,0,17%,21µM*
COCCn1c2nc(=O)n(-c3ccccc3)c(=O)c-2nc2ccccc21,28µM*,/,/,/,/,3.8µM*
OCCNc1ncnc2c1ncn2Cc1ccccc1,-7%,3%,0%,-1,4%,-5%
CCOc1ccccc1C=Nc1ccccc1C(=O)Nc1ccccc1,-7%,1%,1%,4,25µM*,-6%
C/C(=N/NS(=O)(=O)c1ccc(Cl)cc1)c1ccncc1,-6%,4%,-2%,0,-19%,?
CCN1C(=O)c2ccc(C(=O)O)cc2C1=O,-1%,0%,2%,3,8%,-4%
